Measurements published in PubChem BioAssay (EPA / NIEHS).
Inconclusive results are not listed. The source made the active and inactive calls. How the source made its calls, unless noted: active means hit-call score of the fitted dose curve at least 0.9, where 1 is the maximum; inconclusive means response in the unintended direction; inactive means score below 0.9.

Assays:
[1] = read-out: X-box binding protein 1 (XBP1), XBP1 (gene 7494); test: LTEA_HepaRG_XBP1: Life Technologies and Expression Analysis (LTEA) Assay for X-box binding protein 1 (XBP1) using HepaRG (AID 2283540; active means hit-call score of the fitted dose curve at least 0.9, where 1 is the maximum; inactive means score below 0.9); conditions: mRNA level, 48 h; actives raise or lower the signal
Summary of the method: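 Transcript levels of XBP1, measured by qRT-PCR and normalised to three housekeeping genes, were fitted bidirectionally relative to 0.5% DMSO controls. Human HepaRG cells received eight-point half-log dilutions from 100 uM for 48 h.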

[2] = LTEA_HepaRG_LDH_cytotoxicity: Cytotoxicity Assessment in the Life Technologies and Expression Analysis (LTEA) Assay (AID 2283563);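 on AC50: LDH activity released into spent culture medium as a marker of cell death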
Summary of the method: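 Cells were thawed and plated for 48 h. Medium was then replaced with serum-free induction medium. Chemicals (8 half-log points, maximum 100 uM, 0.5% DMSO) were added in duplicate for 48 h, after which spent medium was assayed for LDH.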

[3] = TOX21_p53_BLA_p2_viability: Viability Assessment in the Tox21 HCT-116 p53 Agonism Beta-lactamase Assay, Phase 2 (AID 2283591);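 further: compound exposure lasted 16 h at 37 °C; actives lower the ATP signal meaning cytotoxicity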
Summary of the method: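 HCT-116 p53-bla cells (4000/well) rested 5 h at 37C, then received compounds in DMSO (217-fold dilution) for 16 h at 37C, 5% CO2. After the CCF4 read, CellTiter-Glo was added; ATP luminescence was read after 30 min at room temperature.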

[4] = target: Cellular tumor antigen p53 (Homo sapiens) (UniProt P04637); test: TOX21_p53_BLA_p2_ratio: Tox21 HCT-116 p53 Agonism Beta-lactamase Assay, Ratio, Phase 2 (AID 2283592)
Summary of the method: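 Plated HCT116 p53-bla cells (4000/well) received compound after 5 h, then 16 h at 37C/5% CO2. CCF4-AM added, 2 h RT. Ratio of 460 to 530 nm emission taken as the p53 reporter signal.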

[5] = TOX21_p53_BLA_p3_viability: Viability Assessment in the Tox21 HCT-116 p53 Agonism Beta-lactamase Assay, Phase 3 (AID 2283593);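 further: cells exposed to compound for 16 h before reading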
Summary of the method: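 HCT-116 cells (4000/well) rested 5 h at 37C, then got DMSO compounds by pin tool (217-fold dilution) for 16 h at 37C, 5% CO2. After the bla read, CellTiter-Glo was added and luminescence read at 30 min, room temperature.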

[6] = target: Cellular tumor antigen p53 (Homo sapiens) (UniProt P04637); test: TOX21_p53_BLA_p3_ratio: Tox21 HCT-116 p53 Agonism Beta-lactamase Assay, Ratio, Phase 3 (AID 2283596)
Summary of the method: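 Cells were seeded at 4000/well, rested 5 h at 37C, then dosed with DMSO compound solutions (217-fold dilution) for 16 h. CCF4-AM substrate was loaded for 2 h at room temperature, and the 460/530 nm emission ratio was fitted for gain of signal versus DMSO.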

[7] = TOX21_p53_BLA_p4_viability: Viability Assessment in the Tox21 HCT-116 p53 Agonism Beta-lactamase Assay, Phase 4 (AID 2283597);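 further: hits lower the luminescence signal meaning cytotoxicity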
Summary of the method: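 Readout: ATP luminescence (CellTiter-Glo), measured 30 min after reagent addition at RT. The reagent followed a 2 h CCF4-AM incubation, and the cells had been exposed to compound for 16 h at 37C.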

[8] = TOX21_p53_BLA_p5_viability: Viability Assessment in the Tox21 HCT-116 p53 Agonism Beta-lactamase Assay, Phase 5 (AID 2283600)
Summary of the method: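 Workflow: seed 4000 cells per well, wait 5 h, add compounds (DMSO, 217-fold dilution), incubate 16 h, load CCF4-AM 2 h, add CellTiter-Glo, read luminescence after 30 min.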

[9] = target: Cellular tumor antigen p53 (Homo sapiens) (UniProt P04637); test: TOX21_p53_BLA_p4_ratio: Tox21 HCT-116 p53 Agonism Beta-lactamase Assay, Ratio, Phase 4 (AID 2283601)
Summary of the method: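 HCT116 cells carrying an inducible beta-lactamase reporter were plated at 4000 cells/well, rested 5 h, then exposed to compounds in DMSO (217-fold dilution) for 16 h at 37C. CCF4-AM substrate was loaded 2 h at room temperature; 460/530 nm emission ratio scored gain-of-signal versus DMSO.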

[10] = Tanguay_ZF_120hpf_MORT_legacy: (Legacy) Oregon State University Tanguay Lab 120 Hour Post-fertilization zebrafish Assay for Mortality (AID 2283633);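 on AC50: fitted as increase in binary mortality versus DMSO negative control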
Summary of the method: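 5D WT zebrafish, chorion removed 4 hpf; 1 embryo/well from 6 hpf; static exposure to 120 hpf, 28C, dark, sealed. Final DMSO 0.64%. Readout: binary mortality, brightfield, 24 + 120 hpf; DMSO as negative control.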

[11] = Tanguay_ZF_120hpf_YSE_legacy: (Legacy) Oregon State University Tanguay Lab 120 Hour Post-fertilization zebrafish Assay for Yolk Sac Edema (AID 2283634);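 on AC50: actives raise the incidence of yolk sac edema above the DMSO baseline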
Summary of the method: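 Dechorionate (pronase, 4 hpf) → place one 6 hpf embryo per well → static compound exposure, sealed and foil-covered, 28C, to 120 hpf → record yolk sac edema as present or absent. Final DMSO 0.64%.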

[12] = Tanguay_ZF_120hpf_AXIS_legacy: (Legacy) Oregon State University Tanguay Lab 120 Hour Post-fertilization zebrafish Assay for Body Axis Malformation (AID 2283635);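 on AC50: potency for an increased fraction of larvae scored with body axis malformation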
Summary of the method: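 Chorion is removed with pronase at 4 hpf, then single 6 hpf embryos are dosed (final DMSO 0.64%) and held statically at 28C in sealed, foil-covered plates. At 120 hpf body axis malformation is recorded as present or absent.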

[13] = Tanguay_ZF_120hpf_JAW_legacy: (Legacy) Oregon State University Tanguay Lab 120 Hour Post-fertilization zebrafish Assay for Jaw Malformation (AID 2283638)
Summary of the method: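 Steps: dechorionate 4 hpf embryos (pronase); plate 1/well at 6 hpf; add test chemical, 0.64% DMSO final; seal, cover, hold at 28C statically to 120 hpf; score jaw defect presence/absence microscopically. Dead embryos not scored.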

[14] = Tanguay_ZF_120hpf_BRAI_legacy: (Legacy) Oregon State University Tanguay Lab 120 Hour Post-fertilization zebrafish Assay for Brain Malformation (AID 2283641)
Summary of the method: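 Wild-type 5D larvae, static waterborne exposure to 120 hpf, 28C, 0.64% v/v DMSO. Brightfield scoring of brain defects, binary; dead embryos excluded. Positive ctrl 5uM trimethyltin chloride.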

[15] = target: Cellular tumor antigen p53 (Homo sapiens) (UniProt P04637); test: TOX21_p53_BLA_p5_ratio: Tox21 HCT-116 p53 Agonism Beta-lactamase Assay, Ratio, Phase 5 (AID 2283599)
Summary of the method: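 HCT-116 cells carrying a p53-inducible beta-lactamase reporter were seeded at 4000 cells/well and dosed after 5 h with compound in DMSO (217-fold dilution). After 16 h at 37C, CCF4-AM substrate was added for 2 h, and the 460/530 nm emission ratio was scored as gain-of-signal versus DMSO.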

[16] = Tanguay_ZF_120hpf_OTIC_legacy: (Legacy) Oregon State University Tanguay Lab 120 Hour Post-fertilization zebrafish Assay for Otic Vesicle Malformation (AID 2283639)
Summary of the method: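 Statically exposed wild-type 5D zebrafish embryos, kept sealed and dark at 28C through 120 hours post fertilization, were examined by brightfield microscopy for otic vesicle defects. Responses were recorded as present or absent and analysed relative to DMSO.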

[17] = Tanguay_ZF_120hpf_PE_legacy: (Legacy) Oregon State University Tanguay Lab 120 Hour Post-fertilization zebrafish Assay for Pericardial Edema (AID 2283640);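 on AC50: potency for increased incidence of pericardial edema versus DMSO baseline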
Summary of the method: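 Embryos from wild-type 5D adults were staged, then dosed in 0.64% DMSO. They were kept sealed in the dark at 28C until 120 hpf. Pericardial edema was then recorded as present or absent.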

[18] = Tanguay_ZF_120hpf_SNOU_legacy: (Legacy) Oregon State University Tanguay Lab 120 Hour Post-fertilization zebrafish Assay for Snout Malformation (AID 2283637)
Summary of the method: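 Dechorionated zebrafish, individually housed from 6 hpf in covered, sealed wells at 28C with 0.64% DMSO vehicle, were examined at 120 hpf for snout malformation. Responses were binary and analysed positive-direction relative to DMSO.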

[19] = ATG_XTT_Cytotoxicity: Cytotoxicity Assessment in the Attagene TRANS-FACTORIAL HepG2 Assay (AID 2283584)
Summary of the method: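 Cells: human HepG2, transiently transfected with MRTU reporter constructs. Exposure 24 h. Readout: XTT, cell number. Baseline/neg ctrl DMSO; loss-of-signal scored.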

[20] = Tanguay_ZF_120hpf_EYE_legacy: (Legacy) Oregon State University Tanguay Lab 120 Hour Post-fertilization zebrafish Assay for Eye Malformation (AID 2283636);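 further: binary presence or absence of eye malformation scored by brightfield in 120 hpf larvae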
Summary of the method: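 Static waterborne exposure of dechorionated zebrafish embryos (strain Tropical 5D), 6 to 120 hpf, sealed plates at 28C, 0.64% DMSO vehicle. Eye malformation is scored as a binary endpoint, with gain of signal analysed relative to DMSO.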

Measured: AC50

Sequence of Cellular tumor antigen p53 (Homo sapiens) (P04637 whole entry, looked up): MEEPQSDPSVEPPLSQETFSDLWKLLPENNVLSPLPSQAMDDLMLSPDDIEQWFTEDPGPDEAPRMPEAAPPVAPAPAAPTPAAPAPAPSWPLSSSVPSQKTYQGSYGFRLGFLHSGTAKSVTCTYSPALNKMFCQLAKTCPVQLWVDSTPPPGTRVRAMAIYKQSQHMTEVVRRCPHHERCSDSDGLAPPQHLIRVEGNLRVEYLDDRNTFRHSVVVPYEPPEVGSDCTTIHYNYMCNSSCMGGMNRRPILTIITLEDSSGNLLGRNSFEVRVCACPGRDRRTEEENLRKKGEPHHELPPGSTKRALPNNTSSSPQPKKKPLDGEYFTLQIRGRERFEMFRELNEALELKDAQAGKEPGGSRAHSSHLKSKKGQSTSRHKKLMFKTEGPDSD

CO/N=C(/C1=NOCCO1)c1ccccc1Oc1ncnc(Oc2ccccc2Cl)c1F
active: [2] 33 µM | [4] 3.05 µM | [10] 2.4 µM | [12] 5.15 µM
inactive: [1] | [3] | [5] | [6] | [7] | [8] | [9] | [11] | [13] | [14]

CCOC(=O)C(C)OC(=O)c1cc(Oc2ccc(C(F)(F)F)cc2Cl)ccc1[N+](=O)[O-] (stereo not given)
inactive: [1] | [2] | [3] | [4] | [5] | [6] | [7] | [15] | [8] | [9] | [10] | [11] | [12] | [16] | [17] | [14]

CS(=O)(=O)c1ccc(C(=O)C2C(=O)CCCC2=O)c([N+](=O)[O-])c1
inactive: [1] | [2] | [3] | [4] | [5] | [6] | [7] | [15] | [8] | [9] | [10] | [11] | [12] | [18] | [13] | [16] | [14]

CC(C)(C)C(=O)C(Oc1ccc(Cl)cc1)n1cncn1 (stereo not given)
active: [15] 86 µM | [11] 36.8 µM | [12] 41.3 µM | [18] 34.8 µM | [17] 37.5 µM
inactive: [1] | [2] | [3] | [4] | [5] | [6] | [7] | [8] | [13] | [14]

C=C(C)CN(CC)c1c([N+](=O)[O-])cc(C(F)(F)F)cc1[N+](=O)[O-]
active: [9] 0.000117 µM
inactive: [1] | [2] | [19] | [3] | [4] | [5] | [6] | [10] | [11] | [12] | [18] | [13] | [16] | [14]

COC(=O)N(C(=O)N1CO[C@@]2(C(=O)OC)Cc3cc(Cl)ccc3C2=N1)c1ccc(OC(F)(F)F)cc1
inactive: [1] | [3] | [5] | [6] | [7] | [8] | [10] | [11] | [18] | [13] | [16] | [17] | [14]
active: [2] 60.5 µM | [4] 46.3 µM | [9] 37.6 µM

CC1(C)C(C(=O)OC(C#N)c2cccc(Oc3ccccc3)c2)C1(C)C (stereo not given)
inactive: [1] | [2] | [3] | [4] | [5] | [6] | [7] | [8] | [9] | [10] | [11] | [12] | [18] | [13] | [16] | [14]

CC(C)N1C(=O)N(c2ccccc2)CSC1=NC(C)(C)C
active: [2] 84.1 µM | [3] 84.6 µM | [7] 71.3 µM | [8] 69 µM | [9] 87.2 µM
inactive: [1] | [4] | [5] | [6] | [10] | [11] | [12] | [20] | [18] | [13] | [16]
